# Screening results: PubChem, National Center for Advancing Translational Sciences (NCATS)
# Menin-MLL TR inh – inhibitors of human menin-MLL interaction, mutant MLL peptide; Potency, µM (top dose mostly 61.6 µM), inactives show at the top dose FP activity change, negative = inhibition, most hits filed as inhibitors; AID 1768; Menin + Texas Red MLL mutant peptide, fluorescence polarization; 270,000 tested, 0.23% active; active = well fitted inhibition curve with a large enough effect in the polarisation, with a control signal flat, not every such curve was filed as active; inconclusive = small, poorly fitted or top-dose-only effect, or effect the other way, or a change in a side signal; inactive = no such curve, though single readings can be large or run the other way; the % refers to the polarisation; note: potency is the fitted concentration of half-maximal effect; % of control where 0% means no effect
# CtBP-E1A blk – inhibitors of CtBP/E1A interaction. AlphaScreen GST-E1A/His-CtBP binding, 1536-well; active compounds read low. activity change, % (concentration not given with the values). 340,000 tested, 0.49% active; note: % is set by controls: 0 for no effect and ±100 for the full control effect
#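 Protein mix (5X: 125 nM each GST-E1A, His-CtBP) was incubated with pinned compound 2 h at 37 deg C in dark, in 50 mM Tris pH 8.0 buffer with 300 mM NaCl. Glutathione donor and nickel acceptor beads followed; AlphaScreen signal read after 1 h.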
# Six1-Eya2 inh – Six1/Eya2 interaction inhibition. activity change, % (concentration not given with the values). Q15475+O00167. 360,000 tested, 0.56% active. AlphaScreen GST-Six1/His-Eya2 binding, biochemical; active compounds read low; note: % is set by controls: 0 for no effect and ±100 for the full control effect
#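 AlphaScreen luminescence read after one hour at 37 °C in darkness. Pin-transferred compounds met GST-Six1 and His-Eya2 protein (5X stock 250 nM/500 nM) plus glutathione donor and Ni-chelate acceptor beads (5X, 50 ug/mL).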
# GLS inhibitor – blocks human kidney-isoform glutaminase activity. O94925. GLS enzymatic activity, qHTS titration. Potency, µM (top dose mostly 45.5 µM), inactives show top-dose activity change, negative = inhibition, actives largely listed as inhibitors. 410,000 tested, 0.21% active. AID 624170; active = well fitted inhibition curve with a large enough effect; inconclusive = small, poorly fitted or top-dose-only effect, or another doubt; inactive = no such curve, though single readings can be large or run the other way; note: potency is the fitted concentration of half-maximal effect; % is set by controls: 0 for no effect and ±100 for the full control effect
#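 Assay buffer: 45 mM KH2PO4 pH 8.2, 0.02% Tween-20. hKGA acts on L-glutamine (1 mM solution added); product glutamate is reported by an oxidase/peroxidase Amplex Red coupling, with fluorescence taken at baseline and 30 min.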
# MLL CXXC-DNA inh – inhibitors of human MLL CXXC domain-DNA interaction. Q03164. MLL-CXXC / FITC-HOXA9 DNA fluorescence polarization. AID 2662. 290,000 tested, 0.037% active. Potency, µM (titrated, usually from 115 µM), without a hit: at the highest dose activity change, negative = inhibition, most hits filed as inhibitors; active = well fitted inhibition curve with a large enough effect in the polarisation, with a control signal flat, not every such curve was filed as active; inconclusive = small, poorly fitted or top-dose-only effect, or effect the other way, or a change in a side signal; inactive = no such curve, though single readings can be large or run the other way; the % refers to the polarisation; note: potency is the fitted concentration of half-maximal effect
#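 Steps: dispense CXXC domain solution (7 uM) → pin compounds or unlabeled HOX-A9 DNA control → 5 min ambient → add FLSN-HOX-A9 solution (50 nM) → spin → 30 min ambient → fluorescence polarization. Tris pH 7.5/NaCl/DTT/BSA buffer.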
# Menin-MLL FL inh – displaces fluorescein MLL peptide from human menin; AID 1766; FP activity change, % at 61.4 µM; Fluorescence polarization, fluorescein-MLL peptide displacement from menin; 290,000 tested, under 10 active; active = well fitted curve in the direction sought with a large enough effect in the polarisation, not every such curve was filed as active; inconclusive = small, poorly fitted or top-dose-only effect, or effect the other way, or a change in a side signal; inactive = no such curve, though single readings can be large or run the other way; the % refers to the polarisation; note: % of control where 0% means no effect
# Active calls of the source: *; ? = inconclusive; nt = not tested or not shown; [ ] = dose if it differs, or a comment. In the library only some 0.83% were active in any assay of this set; here they are far more common. Cut-off read from the data, not from the text of the source, unless noted: active = activity change below about -65%; inconclusive = mostly about -30% to -63%; inactive = weaker than that.
SMILES,Menin-MLL TR inh,CtBP-E1A blk,Six1-Eya2 inh,GLS inhibitor,MLL CXXC-DNA inh,Menin-MLL FL inh
O=C(C[n+]1ccccc1)N/N=C/c1cc(Br)cc(Br)c1O,34%,6,-89*,-17%,-4%,?
CCCCc1ccc(-c2ccc(C)cc2O)nc1,-15%,39,42,1%,5%,-4
Cc1ccc(CN2CC(C(=O)N3CCN(c4ccccc4O)CC3)CC2=O)cc1 (centres undefined),nt,-5,-9,7.1µM*,nt,nt
COc1ccc(-c2nc3ccccn3c2NC2CCCCC2)cc1SC1CCCCC1,nt,-13,-16,-4%,nt,nt
O=C(O)c1ccc(N2Cc3ccccc3C2)cc1O,?,12,-11,4µM*,-14%,10
COc1cc(OC)c(NC(=O)CSCc2nc(-c3ccc(OC)c(OC)c3)no2)cc1Cl,nt,nt,nt,-2%,nt,nt
C=CCN1C=C/C(=C\C=C(C#N)C#N)c2ccccc21,?,-79*,?,-16%,40%,?
Oc1ccc(/C=N/NC(=S)NCCN2CCOCC2)c(O)c1,-7%,nt,-90*,24%,1%,3
CC1=C(C(=O)Nc2ccc(C)cc2C)C(c2ccccc2)n2ncc(C(=O)Nc3ccccc3)c2N1 (centres undefined),nt,nt,nt,16%,nt,nt
CCOc1ccc(CCNc2ccc3nnc(-c4ccccc4)n3n2)cc1OCC,2%,?,-72*,-5%,0%,4
O=C(NCCc1ccccc1)c1nccc2ccccc12,nt,13,5,-2%,nt,nt
CC1CCc2sc(NC(=O)c3ccc(N4C(=O)CCC4=O)cc3)c(C(N)=O)c2C1 (centres undefined),?,2,-2,18%,15%,0
COc1ccc(-c2cc(=O)oc3c4c(ccc23)OCN(Cc2cccc(OC)c2)C4)cc1,nt,nt,nt,47%,nt,nt
Cc1ccc(S(=O)(=O)/N=C2\C=C(Nc3cccc(C(=O)O)c3)C(=O)c3ccccc32)cc1,?,?,?,-3%,?,-13
CCN(CC)S(=O)(=O)c1cccc(C(=O)N/N=C(\C)c2ccc(O)cc2O)c1,6%,?,-67*,?,?,?
CC12C=CC(=O)C=C1CCC1C2C(O)CC2(C)C1CCC2(O)C(=O)COC(=O)CCC(=O)O (centres undefined),nt,nt,nt,-5%,nt,nt
Cc1ccc2nsnc2c1S(=O)(=O)Nc1cccc2cccnc12,?,nt,nt,nt,nt,-5
O=C1Nc2cc(C(=O)NCCN3CCCCCC3)ccc2S/C1=C\c1ccccc1,nt,nt,-17,-2%,109%,nt
CC1(C(=O)O)CC(C)(C(=O)O)CC(C)(C(=O)O)C1 (centres undefined),18%,-1,14,6%,-3%,-2
O=C(Cn1cncn1)N/N=C/c1cc([N+](=O)[O-])ccc1O,nt,nt,-91*,0%,-13%,1
Cc1c(N)nc([C@@H](CC(N)=O)NC[C@H](N)C(N)=O)nc1C(=O)N[C@H](C(=O)N[C@@H](C)[C@@H](O)[C@@H](C)C(=O)N[C@H](C(=O)NCCc1nc(-c2nc(C(=O)NCCCN[C@H](C)c3ccccc3)cs2)cs1)[C@H](C)O)[C@@H](O[C@H]1O[C@@H](CO)[C@H](O)[C@@H](O)[C@H]1O[C@H]1O[C@@H](CO)[C@@H](O)[C@H](OC(N)=O)[C@H]1O)c1cnc[nH]1,nt,nt,nt,-1%,nt,nt
O=C(O)CCNc1cc(N2CCN(C(=O)c3ccco3)CC2)c2noc3c2c1C(=O)c1ccccc1-3,?,-85*,-74*,5%,?,?
COc1ccc(NC(=O)CN2C(=O)COc3ccc(S(=O)(=O)N4CCOCC4)cc32)cc1Cl,6%,-92*,6,7%,3%,-4
COc1ccc(O)c(/C=N/NC(=S)Nc2cccc(S(=O)(=O)N(C)C)c2)c1,?,-3,-90*,17%,32%,?
O=C(Nc1nc(-c2ccc(S(=O)(=O)N3CCCC3)cc2)cs1)c1cccs1,?,-75*,-73*,3%,22%,0
COc1ccc(C(CCNCc2ccc(N(C)C)cc2)C(C)C)cc1 (centres undefined),nt,nt,-67*,35%,1%,2
Cc1c(-c2ccnc3cc(C(=O)O)nn23)cnn1C,0%,1,-12,7.9µM*,5%,2
O=C(Nc1nc(-c2ccccn2)cs1)c1cccc(-n2cnnn2)c1,nt,nt,-92*,7%,20%,5
